Read-out in assay [1]: Human Leukocyte Antigen - DR isotype (HLADR), HLA-DRA (gene 3122)
The assay is described as follows: BSK_3C_HLADR: BioMAP Diversity Plus: 3C Assay for Human Leukocyte Antigen - DR isotype (HLADR) Biomarker Activity (AID 2283019). The conditions noted are these: primary human endothelial cells (HUVEC); actives raise or lower the signal. The method, boiled down: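 ELISA readout of surface HLA-DR on human umbilical vein endothelium, taken 24 h after chemical treatment. Gain- and loss-of-signal were both fitted relative to DMSO.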

The nature of assay [2]: BSK_3C_Vis: BioMAP Diversity Plus: 3C Assay for Morphology Visualization (AID 2283025).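 Also: fitted both ways so gain or loss versus DMSO counts.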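 As to AC50: light microscopy image of cell morphology used as background control.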 The conditions noted are these: primary human endothelial cells (HUVEC). The procedure, abridged:
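Chemicals were added to primary human umbilical vein endothelium, cells were incubated 24 h, and morphology was then visualized by light microscopy. Gain or loss of signal was fitted bidirectionally relative to DMSO.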

Read-out in assay [3]: Human Leukocyte Antigen - DR isotype (HLADR), HLA-DRA (gene 3122)
The assay is described as follows: BSK_BE3C_HLADR: BioMAP Diversity Plus: BE3C Assay for Human Leukocyte Antigen - DR isotype (HLADR) Biomarker Activity (AID 2283032). The conditions noted are these: primary human bronchial epithelial cells; actives raise or lower the signal. The procedure, abridged:
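ELISA read-out of HLA-DR on human lung bronchial epithelial primary cells, measured 24 h post-dosing. Both increases and decreases were scored relative to DMSO vehicle.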

Read-out in assay [4]: Interleukin-8 (IL8), CXCL8 (gene 3576)
In words: BSK_CASM3C_IL8: BioMAP Diversity Plus: CASM3C Assay for Interleukin-8 (IL8) Biomarker Activity (AID 2283042).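 Also: IL-8 protein level quantified by ELISA.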 The conditions noted are these: primary human coronary artery smooth muscle cells; actives raise or lower the signal.

Read-out in assay [5]: Monokine induced gamma interferon (MIG), CXCL9 (gene 4283)
In words: BSK_CASM3C_MIG: BioMAP Diversity Plus: CASM3C Assay for Monokine induced gamma interferon (MIG) Biomarker Activity (AID 2283048).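 Also: MIG protein level measured by ELISA.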 The conditions noted are these: primary human coronary artery smooth muscle cells; actives raise or lower the signal.

Read-out in assay [6]: Urokinase-type plasminogen activator receptor (uPAR), PLAUR (gene 5329)
The assay is described as follows: BSK_CASM3C_uPAR: BioMAP Diversity Plus: CASM3C Assay for Urokinase-type plasminogen activator receptor (uPAR) Biomarker Activity (AID 2283054).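 Also: cell-surface uPAR protein level quantified by ELISA.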 The conditions noted are these: primary human coronary artery smooth muscle cells; actives raise or lower the signal.

Read-out in assay [7]: Intercellular Adhesion Molecule 1 (ICAM1), ICAM1 (gene 3383)
In words: BSK_KF3CT_ICAM1: BioMAP Diversity Plus: KF3CT Assay for Intercellular Adhesion Molecule 1 (ICAM1) Biomarker Activity (AID 2283067). The conditions noted are these: primary human keratinocytes with fibroblasts; actives raise or lower the signal. The method, boiled down:
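ICAM-1 levels are measured by ELISA 24 h after dosing a primary human co-culture of keratinocytes and foreskin fibroblasts. Activity in either direction is fitted relative to DMSO vehicle.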

Read-out in assay [8]: Macrophage colony-stimulating factor (MCSF), CSF1 (gene 1435)
In words: BSK_LPS_MCSF: BioMAP Diversity Plus: LPS Assay for Macrophage colony-stimulating factor (MCSF) Biomarker Activity (AID 2283083). The conditions noted are these: primary human HUVEC with PBMC; actives raise or lower the signal. The procedure, abridged:
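ELISA readout of M-CSF after 24 h compound exposure in a human endothelial/PBMC co-culture. Activity, in either direction, is fitted relative to DMSO vehicle.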

Read-out in assay [9]: Tissue Factor, F3 (gene 2152)
The assay is described as follows: BSK_LPS_TissueFactor: BioMAP Diversity Plus: LPS Assay for Tissue Factor Biomarker Activity (AID 2283084). The conditions noted are these: primary human HUVEC with PBMC; actives raise or lower the signal. The method, boiled down:
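ELISA signal for cell-surface Tissue Factor (CD142) was read 24 h after compound dosing of an LPS-stimulated human endothelial–PBMC primary co-culture. Gain or loss of signal was scored relative to DMSO.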

Read-out in assay [10]: Vascular cell adhesion molecule 1 (VCAM1), VCAM1 (gene 7412)
The assay is described as follows: BSK_LPS_VCAM1: BioMAP Diversity Plus: LPS Assay for Vascular cell adhesion molecule 1 (VCAM1) Biomarker Activity (AID 2283086). The conditions noted are these: primary human HUVEC with PBMC; actives raise or lower the signal. The procedure, abridged: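 HUVEC + PBMC co-culture, LPS system; compound 24 h; VCAM-1 by ELISA; bidirectional fit vs DMSO control; parallel SRB (0.1%, TCA-fixed, 560 nm) for cytotoxicity.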

Read-out in another assay: CD40, CD40 (gene 958)
The assay is described as follows: BSK_SAg_CD40: BioMAP Diversity Plus: SAg Assay for CD40 Biomarker Activity (AID 2283088). The conditions noted are these: primary human HUVEC with PBMC; actives raise or lower the signal. The method, boiled down: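 Compounds were dosed onto a human primary endothelial–PBMC co-culture, and after 24 h CD40 was quantified by ELISA using a fluorescence signal. Activity in either direction was fitted relative to DMSO.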

Read-out in assay [11]: Monocyte Chemoattractant Protein-1 (MCP1), CCL2 (gene 6347)
In words: BSK_SAg_MCP1: BioMAP Diversity Plus: SAg Assay for Monocyte Chemoattractant Protein-1 (MCP1) Biomarker Activity (AID 2283090). Particulars: primary human HUVEC with PBMC; actives raise or lower the signal. The procedure, abridged:
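MCP-1 levels in the endothelial–PBMC SAg co-culture were quantified by ELISA at 24 h post-dosing; both increases and decreases versus DMSO scored. Cytotoxicity monitored by SRB total protein in parallel cultures.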

Read-out in assay [12]: Monokine induced gamma interferon (MIG), CXCL9 (gene 4283)
The assay is described as follows: BSK_SAg_MIG: BioMAP Diversity Plus: SAg Assay for Monokine induced gamma interferon (MIG) Biomarker Activity (AID 2283092). Particulars: primary human HUVEC with PBMC; actives raise or lower the signal. The procedure, abridged: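 Endothelial cells and PBMC were co-cultured, exposed to test chemicals, and sampled 24 h later. MIG was measured by ELISA, and responses were fitted in both directions relative to DMSO.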

Read-out in assay [13]: Interleukin-8 (IL8), CXCL8 (gene 3576)
In words: BSK_SAg_IL8: BioMAP Diversity Plus: SAg Assay for Interleukin-8 (IL8) Biomarker Activity (AID 2283094). Particulars: primary human HUVEC with PBMC; actives raise or lower the signal. The method, boiled down: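 ELISA read-out of IL-8 in a primary human vascular co-culture (umbilical vein endothelium plus PBMC), taken 24 h after compound addition. Values derive from bidirectional fits against DMSO negative controls.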

The nature of assay [14]: BSK_SAg_Proliferation: Cell Proliferation Assessment in the BioMAP Diversity Plus: SAg Assay (AID 2283095).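 Also: relative cell number as total protein by SRB absorbance in sub-confluent culture.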 Particulars: primary human HUVEC with PBMC. The procedure, abridged: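 Cells (endothelium plus PBMC, human primary) were dosed with chemical, cultured 96 h, fixed in 10% TCA and stained with 0.1% SRB. Absorbance at 560 nm gave relative protein, fitted bidirectionally relative to DMSO.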

Assay [15] is described as follows: BSK_BT_Bcell_Proliferation: Viability Assessment in the BioMAP Diversity Plus: BT Assay for B cell Proliferation (AID 2284227). Particulars: primary human B cells with PBMC. The method, boiled down: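 Read-out is absorbance at 560 nm from sulforhodamine B staining of total protein, reflecting relative cell numbers in a human B cell and PBMC co-culture after 72 h of chemical exposure. Values were referenced to DMSO.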

Read-out in assay [16]: Interleukin 17A (IL17A), IL17A (gene 3605)
In words: BSK_BT_xIL17A: BioMAP Diversity Plus: BT Assay for Interleukin 17A (IL17A) Biomarker Activity (AID 2284229). The conditions noted are these: primary human B cells with PBMC. The procedure, abridged:
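Secreted IL-17A was the measured endpoint, read by Luminex xMAP multiplex in supernatants of a human B cell/PBMC co-culture harvested 24 h after chemical dosing. Signal increase relative to DMSO defined activity.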

Read-out in assay [17]: Collagen III, COL3A1 (gene 1281)
In words: BSK_MyoF_CollagenIII: BioMAP Diversity Plus: MyoF Assay for Collagen III Biomarker Activity (AID 2284239). The conditions noted are these: primary human lung fibroblasts. The procedure, abridged:
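ELISA read-out of collagen III from human lung fibroblasts after 24 h of chemical treatment. The DMSO control served as negative control and baseline, with values fitted in the positive direction.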

Read-out in assay [18]: Interleukin 2 (IL2), IL2 (gene 3558)
In words: BSK_BT_xIL2: BioMAP Diversity Plus: BT Assay for Interleukin 2 (IL2) Biomarker Activity (AID 2284245). The conditions noted are these: primary human B cells with PBMC. The procedure, abridged:
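B cell + PBMC co-culture (human primary), compound added, 24 h incubation; secreted IL-2 measured multiplexed on Luminex xMAP; gain-of-signal fit vs DMSO.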

Read-out in assay [19]: Matrix Metallopeptidase 1 (MMP1), MMP1 (gene 4312)
In words: BSK_MyoF_MMP1: BioMAP Diversity Plus: MyoF Assay for Matrix Metallopeptidase 1 (MMP1) Biomarker Activity (AID 2284268). The conditions noted are these: primary human lung fibroblasts. The procedure, abridged:
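Lung fibroblast cultures were dosed with test chemicals and, after 24 h, MMP1 levels were measured by ELISA; responses were referenced to DMSO and analysed for increases.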

Active and inactive are the calls of the source. The calls were made as follows: active = hit-call score of the fitted dose curve at least 0.9, where 1 is the maximum; inactive = score below 0.9.

The term AC50 denotes the concentration at which the activity in the assay is half-maximal.

With `O=c1c2ccccc2c(=O)c2c1cc(Cl)c1[nH]c3c([nH]c12)c(Cl)cc1c(=O)c2ccccc2c(=O)c13`, the result in assay [1], in assay [2], in assay [3], in assay [4], in assay [5] and in assay [6] was inactive. In addition, the outcome in assay [7] was “inactive”; in assay [8], “inactive”; in [9], “inactive”; in [10], “inactive”; with CD40, CD40 (gene 958), “inactive”; in [11] it was “inactive”. In addition, the result in assay [12], in [13], in [14], in assay [15], in assay [16] and in [17] was inactive. Moreover, the result in assay [18] and in assay [19] was inactive.
`O=S(=O)(c1ccccc1)c1ccccc1`: the result in assay [1], in assay [2], in assay [3], in assay [4], in assay [5] and in assay [6] was inactive. For the same compound, the outcome in assay [7] is “inactive”; in assay [8] it was “inactive”; in assay [9] it was “inactive”; in assay [10], “inactive”; in the assay with CD40, CD40 (gene 958), “inactive”; in assay [11], “inactive”. Further, the outcome in assay [12], in [13], in assay [14], in [15], in assay [16] and in assay [17] was inactive. The outcome in assay [18] and in [19] was inactive.
Take `C=CC(=O)OCC(CC)CCCC` (configuration not stated): the AC50 in assay [1] was 31.9 µM (active); in [10], 7.48 µM (active). The result in assay [2], in assay [3], in assay [4], in assay [5], in [6] and in assay [7] was inactive. Besides, the outcome in assay [8] was “inactive”; in assay [9], “inactive”; with CD40, CD40 (gene 958), “inactive”; in assay [11], “inactive”; in assay [12], “inactive”; in assay [13] it was “inactive”. Besides, the result in [14], in [15], in assay [16], in assay [17], in [18] and in assay [19] was inactive.
Regarding `CC(C)CCCCCCCOC(=O)c1ccccc1C(=O)OCCCCCCCC(C)C`, the outcome in [1], in assay [2], in assay [3], in assay [4], in assay [5] and in assay [6] was inactive. In addition, the outcome was “inactive” in assay [7]; “inactive” in assay [8]; “inactive” in [9]; “inactive” in assay [10]; “inactive” with CD40, CD40 (gene 958); “inactive” in [11]. For the same compound, the outcome in [12], in assay [13], in assay [14], in assay [15], in assay [16] and in assay [17] was inactive. For the same compound, the outcome in [18] and in assay [19] was inactive.
In the case of `CC(C)(C)C(O)C(Oc1ccc(-c2ccccc2)cc1)n1cncn1` (configuration not stated), the AC50 was 30.6 µM (active) in assay [1]; 37.6 µM (active) in [2]; 29 µM (active) in assay [6]; 29.8 µM (active) in [15]; 30.5 µM (active) in assay [17]; 20 µM (active) in [18]. In addition, the AC50 in assay [19] is 30 µM (active). Besides, the outcome in assay [3], in assay [4], in assay [5], in assay [7], in [8] and in [9] was inactive. For the same compound, the outcome in assay [10] is “inactive”; in the assay with CD40, CD40 (gene 958) it was “inactive”; in assay [11] it was “inactive”; in assay [12], “inactive”; in [13], “inactive”; in assay [14], “inactive”. Further, in assay [16], the outcome was inactive.
For `Nc1ccc(-c2ccc(N)c(N)c2)cc1N`, the outcome in assay [2], in assay [3], in [4], in assay [6], in assay [8] and in [9] was inactive. For the same compound, the outcome with CD40, CD40 (gene 958) was “inactive”; in assay [11] it was “inactive”; in assay [12], “inactive”; in [13], “inactive”; in assay [14] it was “inactive”; in [15], “inactive”. The outcome in [16], in assay [17], in assay [18] and in [19] was inactive. In addition, in assay [10], the AC50 was 20 µM (active).
